The record followed here is the supplement of paper PMC8253809.

Structures are written as SMILES.

This assay concerns HGGX39 (paediatric high-grade glioma line). Nature of the assay: growth inhibition (% activity, log2 RLU normalised to DMSO / staurosporine); higher = more growth inhibition. Conditions: 33 µM. In a few lines: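 On Geltrex-coated 384-well plates, pHGG cell lines and H9-derived neural stem cells were grown with approved drugs pinned in at a single final concentration of about 33 μM, in triplicate, for 7 days at 37 °C, 5% CO2. Per-plate normalisation of log2-transformed CellTiter-Glo luminescence to % activity between solvent and positive control wells followed. Each growth-inhibition value is the median over the replicates.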
With `Cc1ccc(NC(=O)c2ccc(CN3CCN(C)CC3)cc2)cc1Nc1nc(-c2cccnc2)cs1`, the growth inhibition came out at 15.1%. To `CO[C@H]1C(=O)[C@]2(C)[C@@H](OC)C[C@H]3OC[C@@]3(OC(C)=O)[C@H]2[C@H](OC(=O)c2ccccc2)[C@]2(O)C[C@H](OC(=O)[C@H](O)[C@@H](NC(=O)OC(C)(C)C)c3ccccc3)C(C)=C1C2(C)C` belongs 26.1%; to `C#C[C@]1(O)CC[C@H]2[C@@H]3CCc4cc(O)ccc4[C@H]3CC[C@@]21C`, 0.261%; to `CN(C)c1ccc(C(=C2C=CC(=[N+](C)C)C=C2)c2ccc(N(C)C)cc2)cc1`, 51.4%.

As for `CN1CCN(c2c(F)cc3c(=O)c(C(=O)O)cn(CCF)c3c2F)CC1`, the growth inhibition came to 2.42%. To `CC(C)(C#N)c1cc(Cn2cncn2)cc(C(C)(C)C#N)c1` belongs 0.325%; to `CNC(=O)c1ccccc1Sc1ccc2c(/C=C/c3ccccn3)n[nH]c2c1`, 10.9%. To `Cc1ccccc1C(=O)Nc1ccc(C(=O)N2CCCC(O)c3cc(Cl)ccc32)c(C)c1` (centres undefined) belongs 5.63%; to `O=C(O)c1cc(=O)c2ccccc2o1`, 0.445%; to `CC[C@H](C)C(=O)O[C@H]1C[C@H](O)C=C2C=C[C@H](C)[C@H](CC[C@@H](O)C[C@@H](O)CC(=O)O)[C@H]21`, 8.71%. To `Cc1ccccc1C(OCCN(C)C)c1ccccc1` (centres undefined) belongs 2.28%; to `CC(C)(Oc1ccc(Cl)cc1)C(=O)O`, 0.448%; to `C#C[C@]1(OC(C)=O)CC[C@H]2[C@@H]3CCC4=C[C@@H](OC(C)=O)CC[C@@H]4[C@H]3CC[C@@]21C`, -0.196%. Take `CN1[C@@H]2CC[C@H]1CC(OC(=O)c1c[nH]c3ccccc13)C2` (some centres undefined): the growth inhibition stood at 7.53%.
